About 2,600 (0.67%) of roughly 390,000 compounds were called active. What follows is part of a selection rich in actives, with near analogues and random picks from the rest. A number with no mark means an inactive call.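 Rule for the calls: active = mean inhibition of replicates at least 50% and at least half of replicates each reaching 50%; inconclusive = half or more replicates reach 50% but mean below 50%; inactive = the rest.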

This assay addresses Transforming acidic coiled-coil-containing protein 3 (Homo sapiens) (UniProt Q9Y6A5). Briefly: inhibitors of ARNT PAS-B binding to TACC3 – biochemical, AlphaScreen, single concentration, primary screen (AID 623870).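 Note: 0% = complete ARNT plus TACC3 wells and 100% = ARNT alone without TACC3.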 The settings on record: AlphaScreen His-ARNT PAS-B/GST-TACC3 binding, luminescence; at 9.99 µM; active compounds read high; TACC3 fragment carries E629A point mutation. A general note: In Alpha technology, singlet oxygen from a donor bead excites a nearby acceptor bead.
As usually defined, the inhibition is the relative decrease from the control value, in per cent. As for `COc1ccc(C(=O)Nc2ccc3c(c2)C(=O)N(C)C[C@@H](OC)[C@H](C)CN(C(C)=O)[C@@H](C)CO3)cc1`, the inhibition was -6.1%.
For the molecule `O=C(NCC[C@@H]1CC[C@H](NC(=O)Nc2cc(F)ccc2F)[C@@H](CO)O1)Nc1ccc(Cl)cc1`, the inhibition was -4.66%.
For the molecule `CCCN(C)C[C@H]1Oc2ncc(-c3cccnc3)cc2C(=O)N([C@@H](C)CO)C[C@@H]1C`, the inhibition was -0.744%.
The result for `CNC[C@H]1Oc2cc(C#Cc3ccccn3)ccc2S(=O)(=O)N([C@H](C)CO)C[C@@H]1C` reads 47.7% (active); that for `Cc1ccc(S(=O)(=O)N(C)C[C@H]2Oc3c(NC(=O)C4CC4)cccc3C(=O)N([C@@H](C)CO)C[C@@H]2C)cc1`, -6.68%.
With `CN1CCN(C(=O)c2cc3c(c(-c4cccc(-c5ccc(C(=O)N(C)C)cc5)c4)n2)[C@@H](CCO)N([S@](=O)C(C)(C)C)C3)CC1` the figure was -5.08%; with `COc1ccccc1-c1cccc(-c2nc(C(=O)N3CCN(C)CC3)cc3c2[C@H](CCO)N([S@@](=O)C(C)(C)C)C3)c1`, 51.3% (active).
With `C[C@@H]1CN([C@@H](C)CO)S(=O)(=O)c2ccc(C3=CCCC3)cc2O[C@H]1CN(C)C(=O)CC1CC1` the figure was 3.76%; with `C[C@H](CO)N1C[C@H](C)[C@@H](CN(C)C)Oc2cc(C#Cc3ccccc3)ccc2S1(=O)=O`, 8.14%; with `CNC(=O)C(=O)N/N=C/c1ccccn1`, 57.1% (active).
In the case of `C[C@@H]1CN([C@@H](C)CO)C(=O)c2cccc(NC(=O)Nc3ccc(C(F)(F)F)cc3)c2O[C@@H]1CN(C)S(=O)(=O)c1cccs1`, the inhibition is -2.19%.
With `CC(=O)N(C)C[C@H]1Oc2cc(-c3ccc(C)cc3)ccc2S(=O)(=O)N([C@@H](C)CO)C[C@@H]1C` the figure was -9.76%; with `CCOc1cc(N2CCOCC2)c(OCC)cc1NC(=O)COc1cccc2cccnc12`, 59.4% (active).
With `C[C@H]1CN([C@@H](C)CO)C(=O)c2cc(NC(=O)Cn3cnnn3)ccc2O[C@@H]1CN(C)C(=O)Nc1ccccc1` the figure was -0.158%; with `COC(=O)[C@@H]1[C@@H](CO)[C@@H]2Cn3c(ccc(C4=CCCC4)c3=O)[C@@H]2N1Cc1cncnc1`, -4.04%.
The result for `O=C(COc1cccnc1[N+](=O)[O-])Nc1ccc(Cl)cc1F` reads -2.26%; that for `Cc1cc(S(=O)(=O)NCc2ccccn2)c(Cl)cc1Cl`, -1.4%.
As to `C[C@H](CO)N1C[C@H](C)[C@H](CN(C)C(=O)Cc2ccccn2)Oc2ncc(-c3cncnc3)cc2C1=O`, the inhibition was -0.547%.
The result for `Cc1cc(C(=O)NC2CCN(Cc3ccccc3)CC2)n[nH]1` reads -0.213%; that for `O=C(C[C@H]1CC[C@H](NC(=O)C2CCC2)[C@@H](CO)O1)NCCCN1CCOCC1`, 0.473%; that for `CO[C@H](CN(C)C(=O)c1cnccn1)[C@@H](C)CN([C@@H](C)CO)S(=O)(=O)c1ccc(C)cc1`, 3.1%.
For `O=C(Cc1ccncc1)NCC[C@H]1CC[C@@H](NC(=O)Nc2ccc(Cl)cc2)[C@@H](CO)O1`, the inhibition is 13.7%.
The result for `C[C@H]1CN([C@@H](C)CO)C(=O)Cc2cc(NC(=O)CCC(F)(F)F)ccc2O[C@H]1CN(C)C(=O)NC1CCCCC1` reads -6.06%.
The result for `COc1ccccc1C1C(C#N)=C(N)Oc2c1c(-c1ccccc1)nn2-c1ccccc1` (configuration not stated) reads 2.34%; that for `CNC[C@@H]1Oc2ccc(NC(=O)CCC(F)(F)F)cc2C(=O)N([C@@H](C)CO)C[C@@H]1C`, -4.46%; that for `O=C(NCCCn1ccnc1)C(=O)NCC1OCCN1S(=O)(=O)c1cc(F)ccc1F` (configuration not stated), 60.2% (active).
With `O=C(NC1=CC(=O)c2ccccc2C1=O)c1ccccc1`, the inhibition was 2.4% (active).
The result for `C[C@H]1CN([C@@H](C)CO)C(=O)c2cc(NC(=O)Nc3ccc4c(c3)OCO4)ccc2O[C@@H]1CN(C)Cc1ccc(Oc2ccccc2)cc1` reads 28.7%.
With `C[C@H](CO)N1C[C@H](C)[C@H](CN(C)Cc2ccncc2)Oc2ncc(C#CCC3CCCCC3)cc2C1=O` the figure was -1.21%; with `O=C(O)c1ccc2c3c(cccc13)C(=O)N(OS(=O)(=O)c1ccccc1)C2=O`, 67.5% (active); with `Cc1ccccc1S(=O)(=O)N1C[C@H](O)COC[C@H]2O[C@H](CC(=O)N3CCCCC3)CC[C@@H]21`, 1.95%.
Take `O=C(NC1CCCC1)[C@H]1[C@H](CO)[C@H]2Cn3c(ccc(-c4ccccc4)c3=O)[C@H]2N1CCc1ccccc1`: the inhibition is 5.95%.
The result for `CN(C)C(=O)C[C@@H]1CC[C@H](NC(=O)NC2CCCCC2)[C@@H](CO)O1` reads -17%; that for `COCCNC(=O)C[C@H]1CC[C@@H]2[C@@H](COc3ccc(NC(=O)C4CCOCC4)cc3C(=O)N2C)O1`, -6.26%.
The result for `Cc1oc2c(C)c3oc(=O)c(CC(=O)N[C@@H](CC(C)C)C(=O)N[C@@H](Cc4ccccc4)C(=O)O)c(C)c3cc2c1C` reads 2.61%.
The result for `C/C(=N\NC(=O)Cc1ccc(Cl)cc1)c1ccccn1` reads 28.6% (active).
In the case of `COc1ccccc1S(=O)(=O)N[C@@H]1C=C[C@H](CC(=O)N2CCOCC2)O[C@@H]1CO`, the inhibition was -20.1%.
With `O=C(C[C@@H]1C=C[C@@H](NC(=O)c2ccccc2)[C@H](CO)O1)NCCc1ccncc1` the figure was -9.84%; with `CCCNC(=O)C[C@H]1CC[C@H]2[C@@H](COC[C@@H](O)CN2C(=O)Nc2ccc(Cl)c(Cl)c2)O1`, -0.599%.
`N/C(=N\OC(=O)CCC1CCCCC1)c1ccccn1`: the inhibition was -3.39%.
On to `O=C(COc1ccccc1F)Nc1nc(-c2ccccn2)cs1`, for which the inhibition was 69.7% (active).
With `Cc1ccc(S(=O)(=O)Nc2ccc3c(c2)C(=O)N([C@H](C)CO)C[C@H](C)[C@H](CN(C)C(=O)NC(C)C)OCCCC[C@@H](C)O3)cc1` the figure was -2.46%.
The result for `COc1ccccc1NC(=O)N[C@H]1CC[C@@H](CC(=O)N[C@@H](C)c2ccccc2)O[C@H]1CO` reads -7.69%.
The result for `CCOC(=O)c1ccc(Nc2cc3ccccc3c(=O)[nH]2)cc1` reads 4.54% (active).
As to `O=C(NC[C@@H]1[C@@H](c2ccccc2)[C@H](CO)N1C(=O)Cc1cccnc1)C1CC1`, the inhibition was -0.188%.
The result for `Cc1n[nH]c(=O)nc1N/N=C/c1cccs1` reads 67.8% (active).
With `C[C@@H]1CN([C@@H](C)CO)C(=O)c2cccc(NS(=O)(=O)c3cn(C)cn3)c2O[C@H]1CN(C)Cc1ccc(Cl)c(Cl)c1` the figure was 4.82%; with `CC1CCN(S(=O)(=O)c2nnc(NC(=O)COc3ccccc3F)s2)CC1`, 31.3%; with `C[C@@H]1CN([C@@H](C)CO)C(=O)Cc2cc(NC(=O)Nc3ccc(F)cc3)ccc2O[C@@H]1CN(C)C(=O)NC1CCCCC1`, 0.811%.
For `CO[C@@H]1CN(C)C(=O)c2cc(NC(=O)Nc3cc(F)ccc3F)ccc2OC[C@@H](C)N(C)C[C@H]1C`, the inhibition is 11.6%.
With `O=C(C[C@@H]1C[C@H]2c3cc(NC(=O)C4CCOCC4)ccc3O[C@H]2[C@H](CO)O1)NCc1ccc2c(c1)OCO2` the figure was -5.45%; with `C/C(=N\Nc1nc(N2CCOCC2)nc(N2CCOCC2)n1)c1ccc([N+](=O)[O-])cc1`, 15.4%.
The result for `COc1c(O)ccc2c1CN1CCc3cc4c(cc3C1C2)OCO4` (configuration not stated) reads 59.9% (active); that for `CC(C)NC(=O)Nc1ccc2c(c1)C(=O)N([C@H](C)CO)C[C@H](C)[C@@H](CN(C)S(=O)(=O)c1ccc(F)cc1)OCCCC[C@H](C)O2`, -7.08%.
The result for `COc1cc(SC#N)ccc1N=Cc1c(C)[nH]n(-c2ccc(C)cc2)c1=O` reads 2.45%; that for `O=C(C[C@H]1C[C@@H]2c3cc(NC(=O)C4CCOCC4)ccc3O[C@@H]2[C@H](CO)O1)NCC1CC1`, -7.92%; that for `C[C@H]1CN([C@@H](C)CO)C(=O)c2cc(NC(=O)CCN3CCOCC3)ccc2O[C@@H]1CN(C)C(=O)Nc1ccc(C(F)(F)F)cc1`, 26.6%.
In the case of `Oc1cccc(/C=N/Nc2ccc(Cl)nn2)c1O`, the inhibition is 53.7% (active).
`Cc1c(NC(=O)CSc2cccc3cccnc23)c(=O)n(-c2ccccc2)n1C`: the inhibition was 93.2% (active).
With `O=C(COC(=O)CSc1nnc(-c2ccc(Cl)cc2)o1)Nc1cc(Cl)cc(Cl)c1` the figure was 2.05%.
With `C[C@H]1CN([C@@H](C)CO)C(=O)c2cc(C#Cc3ccccc3F)cnc2O[C@H]1CN(C)C` the figure was -2.77%; with `CO[C@@H]1CC[C@@H]2CCOc3ccc(C#N)cc3C(=O)N(C)C[C@H](c3ccccc3)CC(=O)N(C)C[C@H]1O2`, -7.48%.
The result for `CC(C)C#Cc1cnc2c(c1)C(=O)N([C@H](C)CO)C[C@H](C)[C@@H](CN(C)C(=O)Nc1cc(F)ccc1F)O2` reads 2.21%; that for `CO[C@@H]1CN(C)C(=O)c2ccc(NC(=O)NC(C)C)cc2OC[C@@H](C)N(C(=O)NC(C)C)C[C@H]1C`, -3.87%; that for `CCOC(=O)c1nn(-c2cccc(C)c2)cc1C(=O)c1ccccc1`, 25.6%.
Consider `CC[C@H](C)[C@@H](C(=O)N1CCNCC1)n1cc([C@@H](N)Cc2ccc(O)cc2)nn1`, for which the inhibition was -3.75%.
`COCC(=O)N1C[C@@H](C)[C@H](OC)CN(C)C(=O)c2ccc(NC(=O)c3ccc(OC)cc3)cc2OC[C@@H]1C`: the inhibition is -7.16%.
The result for `Nc1nnnn1/N=C/c1cc([N+](=O)[O-])ccc1O` reads 75.7% (active); that for `ON=C1/C(=N\O)CC2(C/C1=N/O)OCCO2`, 59% (active).
With `CC=Cc1ccc2n(c1=O)C[C@@H]1[C@@H](CO)[C@H](C(=O)NCC3CC3)[C@H]2N1C(=O)c1ccccc1` (mixture of isomers) the figure was -1.91%.
The result for `COc1ccc(CNC(=O)COc2cccnc2[N+](=O)[O-])cc1` reads -14.8%; that for `CO[C@H]1CN(C)C(=O)c2cc(NC(=O)Nc3cccc(F)c3)ccc2OC[C@H](C)N(C(C)=O)C[C@H]1C`, 28%.

For the origin of these results see PubChem BioAssay AID623870 (Broad Institute, 2012).
